Reference: PubChem BioAssay (NCATS)
Records with an inconclusive call do not appear. A call without a number means that no potency is given here. The source made the active and inactive calls. Unless noted, the call rests on the fitted dose curve; in most records, active means well fitted curve in the direction sought with a large enough effect; inconclusive means small, poorly fitted or top-dose-only effect, or another doubt; inactive means no such curve, though single readings can be large; an effect the other way counts as inactive or inconclusive.

Key:
[1] = Validation screen for small molecules that induce genotoxicity in human embryonic kidney (HEK293T) cells expressing luciferase-tagged ELG1 (AID 493106)
How it was run: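 HEK293T cells expressing luciferase-tagged ELG1 were exposed to compound or DMSO vehicle for 16 hr at 37 °C, 5% CO2. Genotoxic stress raises ELG1 levels, so increased luciferase signal after ONE-Glo addition and 30 min at room temperature marks hits.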

[2] = target: Thyrotropin-releasing hormone receptor (Homo sapiens) (UniProt P34981); assay: qHTS for Small Molecule Agonists and Allosteric Enhancers of Human TRH Receptor: Validation Screen for Agonists (AID 493127;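 active means calcium activation more than 3 SD above the typical response in the agonist read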;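 further: intracellular calcium rise by fluo-8 fluorescence before TRH EC20 addition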); details: TRH receptor agonist cell assay; at 2 µM; stronger effect = higher value
How it was run: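 TRHR-expressing cells were plated overnight in serum-containing medium, then loaded with fluo-8 calcium dye at room temperature for 30 min–1.5 h. After a 10 s baseline, compound was pin-transferred and calcium fluorescence (ex 480/em 530) read kinetically for agonist response.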

[3] = Nrf2 qHTS screen for inhibitors: Validation (AID 493153; active means well fitted inhibition curve with a large enough effect in the main read-out, with a control signal flat, not every such curve was filed as active); details: Potency: luciferase luminescence; viability change: measured here: cytotoxicity max response
How it was run: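 A549 cells carrying an ARE-driven firefly luciferase reporter, in 5% FBS OPTI-MEM, were treated with compounds in concentration-response for 18-24 h at 37°C. Viability was read by CellTiter-Fluor fluorescence, then Nrf2 activity by luciferase luminescence.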

[4] = qHTS for Inhibitors of Cell Surface uPA Generation: Validation Assay (AID 493164);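 further: RAW 264.7 macrophage cells exposed to compound for 18 h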
How it was run: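 RAW 264.7, 4000 cells/well, o/n plating; cpd 7-pt 1:5 dilution 2.45 nM–38.3 uM final; 18 h, 37 C/5% CO2; ATP-Lite, 5 s luminescence exposure.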

[5] = target: Galactokinase (Homo sapiens) (UniProt P51570); assay: qHTS Validation Assay for Inhibitors of Human Galactokinase (GALK) (AID 493189)
How it was run: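 Luminescence from leftover ATP (Kinase-Glo Plus, 10 min) served as read-out after a 1 h room-temperature reaction of 5 nM GALK, 100 uM galactose and 35 uM ATP at pH8.0.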

[6] = Validation screen for small molecules that induce DNA re-replication in SW480 colon adenocarcinoma cells (AID 504364)
How it was run: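 SW480 cells seeded at 250 per well were exposed to compound or DMSO for 48 hr at 37 C, 5% CO2, then stained with Hoechst for 40 min. DNA content per nucleus was imaged (405 nm ex, 500-530 nm em).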

[7] = target: Phosphoglycerate kinase, glycosomal (Trypanosoma brucei brucei) (UniProt P07378); assay: qHTS Validation Assay to Find Inhibitors of Phosphoglycerate Kinase (AID 504547)
How it was run: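 Inhibition of the enzyme is judged by a Kinase-Glo Plus luminescent signal following a one-hour incubation at room temperature. Because 1,3-BPG is unstable, it is made in situ by GAPDH at 100nM final; no-PGK wells define the baseline.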

[8] = target: phosphoglycerate mutase (Leishmania major) (UniProt Q4Q090); assay: qHTS Validation Assay to Find Inhibitors of Phosphoglycerate Mutase (AID 504548);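 further: end-point luminescence from Kinase-GloPlus after the PGAM reaction; series mostly up to about 58 µM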
How it was run: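 L. major PGAM (1.25nM final) was added to substrate buffer and pinned compound, incubated 45 minutes at room temperature, then Kinase-GloPlus added; luminescence read after 10 minutes. Buffer: 100 mM TEA pH 7.6, 5 mM MgCl2, 0.01% Tween-20.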

[9] = target: Ubiquitin carboxyl-terminal hydrolase 1 (Homo sapiens) (UniProt O94782); assay: Inhibitors of USP1/UAF1: Pilot qHTS (AID 504865);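 further: rhodamine fluorescence freed from ubiquitin-rhodamine substrate followed over time; top concentration of the series differs between compounds; nearly all actives have a fitted effect of over 35% in size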
How it was run: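 1nM USP1/UAF1 + cpd, 15 min RT; start w/ Ub-Rho 150nM final; kinetic FL 480/540 nm, 6 reads q60 s. Buffer 50mM HEPES pH 7.8, 0.5mM EDTA, 1mM TCEP, 0.01% Tween-20, 0.1 mg/ml BSA.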

[10] = qHTS for Inhibitors of ATXN expression: Validation of Cytotoxic Assay (AID 588349); further: potency means the concentration at half of the fitted maximal effect
How it was run: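 HEK293 cells were dosed with titrated compounds for 72 hr at 37 degrees C. Viability was read by CellTiter Glo luminescence, with intracellular ATP as the marker of cell survival.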

[11] = qHTS for Inhibitors of ATXN expression: Validation (AID 588378); further: nearly all actives have a fitted effect of over 75% in size; further: potency means the concentration at half of the fitted maximal effect
How it was run: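 Cells: HEK293-ATXN2-FFLuc, phenol-red free DMEM, 2 h attachment. Compound pin-transfer, 24 h, 37 degrees C, 5% CO2. CellTiter-Fluor 30 min, Ex405/Em525; Bright-Glo 5 min, luminescence 2 s exposure.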

[12] = target: DNA dC->dU-editing enzyme APOBEC-3G (Homo sapiens) (UniProt Q9HC16); assay: qHTS for inhibitors of Vif-A3G interactions: Validation (AID 588379)
How it was run: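 HeLa cells stably expressing Vif and A3G-eYFP, 700 cells/well, incubated overnight at 37 deg C, then exposed to compound overnight at 37 deg C. Inhibition of Vif-mediated degradation read as increased yellow fluorescence (Ex 488/Em 500-530) by laser-scanning cytometry.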

[13] = target: ATPase family AAA domain-containing protein 5 (Homo sapiens) (UniProt Q96QE3); assay: Validation screen for small molecules that inhibit ELG1-dependent DNA repair in human embryonic kidney (HEK293T) cells expressing luciferase-tagged ELG1 (AID 493107); further: nearly all actives have a fitted effect of over 70% in size; further: potency means the concentration at half of the fitted maximal effect
How it was run: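 HEK293T cells expressing luciferase-tagged ELG1 were co-treated with 5-fluorouridine and compound or DMSO for 16 hr at 37 °C, 5% CO2. Luciferase activity was then read with ONE-Glo after 30 min at room temperature; suppressed signal indicates blocked ELG1 function.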

[14] = target: Peptidyl-prolyl cis-trans isomerase NIMA-interacting 1 (Homo sapiens) (UniProt Q13526); assay: qHTS Validation Assay to Find Inhibitors of Pin1 (AID 504536; active means well fitted inhibition curve with a large enough effect in the polarisation, with a control signal flat, not every such curve was filed as active; the % refers to the polarisation)
How it was run: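 Fluorescence polarization competition: compounds (titration) displace HiFluor-488-labeled Pin1-1b peptide from Pin1 (0.3 uM final) in pH 7.5 HEPES buffer with DTT, 10 min at room temperature; %Activity normalized to no-enzyme wells, curves fitted.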

[15] = target: Estrogen receptor (Homo sapiens) (UniProt P03372); assay: qHTS assay for small molecule antagonists of estrogen receptor alpha signaling (AID 588513; active means well fitted curve in the direction sought with a large enough effect in the signal ratio, with a control signal flat, not every such curve was filed as active; the % refers to the signal ratio)
How it was run: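 Beta-lactamase reporter, antagonist mode, HEK 293 GripTite cells; 0.5nM E2 stimulus, 18 h, 37 C; CCF4 dye 2 h RT; fluorescence. IC50 and efficacy from Hill fits, normalized to E2 and DMSO.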

[16] = target: Estrogen receptor (Homo sapiens) (UniProt P03372); assay: qHTS assay for small molecule agonists of estrogen receptor alpha signaling (AID 588514; calls by dose curve; further: nearly all actives have a fitted effect of over 70% in size)
How it was run: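 ER-alpha-UAS-bla GripTite HEK 293 cells in medium with 2% charcoal/dextran-treated FBS were treated with compound titrations at 37 C for 18 hrs; beta-lactamase reporter read by CCF4 fluorescence after 2 hrs at RT.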

Sequence of Phosphoglycerate kinase, glycosomal (Trypanosoma brucei brucei) (P07378 whole entry, looked up): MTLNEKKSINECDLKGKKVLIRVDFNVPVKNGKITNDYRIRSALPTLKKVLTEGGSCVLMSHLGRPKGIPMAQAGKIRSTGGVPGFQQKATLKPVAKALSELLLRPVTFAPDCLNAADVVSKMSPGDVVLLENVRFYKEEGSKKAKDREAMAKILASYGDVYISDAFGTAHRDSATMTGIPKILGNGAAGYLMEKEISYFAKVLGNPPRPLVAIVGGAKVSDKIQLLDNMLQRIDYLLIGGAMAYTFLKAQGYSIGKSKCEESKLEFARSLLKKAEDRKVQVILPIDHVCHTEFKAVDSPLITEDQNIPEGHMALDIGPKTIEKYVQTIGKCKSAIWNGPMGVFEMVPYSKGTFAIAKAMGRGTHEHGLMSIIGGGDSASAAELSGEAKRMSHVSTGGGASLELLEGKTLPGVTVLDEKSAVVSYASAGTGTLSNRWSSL
Sequence of Thyrotropin-releasing hormone receptor (Homo sapiens) (P34981 whole entry, looked up): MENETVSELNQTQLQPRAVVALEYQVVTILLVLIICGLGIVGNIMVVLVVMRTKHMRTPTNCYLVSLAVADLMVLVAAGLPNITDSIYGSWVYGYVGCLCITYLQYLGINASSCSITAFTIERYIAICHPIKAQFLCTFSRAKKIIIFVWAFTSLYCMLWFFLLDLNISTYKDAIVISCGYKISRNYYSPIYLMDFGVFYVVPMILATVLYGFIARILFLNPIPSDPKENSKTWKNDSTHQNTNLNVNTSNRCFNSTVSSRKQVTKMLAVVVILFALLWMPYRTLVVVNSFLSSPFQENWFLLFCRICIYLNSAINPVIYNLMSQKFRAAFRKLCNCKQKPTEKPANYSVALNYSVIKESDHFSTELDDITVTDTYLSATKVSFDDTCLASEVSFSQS
Sequence of phosphoglycerate mutase (Leishmania major) (Q4Q090 1-553): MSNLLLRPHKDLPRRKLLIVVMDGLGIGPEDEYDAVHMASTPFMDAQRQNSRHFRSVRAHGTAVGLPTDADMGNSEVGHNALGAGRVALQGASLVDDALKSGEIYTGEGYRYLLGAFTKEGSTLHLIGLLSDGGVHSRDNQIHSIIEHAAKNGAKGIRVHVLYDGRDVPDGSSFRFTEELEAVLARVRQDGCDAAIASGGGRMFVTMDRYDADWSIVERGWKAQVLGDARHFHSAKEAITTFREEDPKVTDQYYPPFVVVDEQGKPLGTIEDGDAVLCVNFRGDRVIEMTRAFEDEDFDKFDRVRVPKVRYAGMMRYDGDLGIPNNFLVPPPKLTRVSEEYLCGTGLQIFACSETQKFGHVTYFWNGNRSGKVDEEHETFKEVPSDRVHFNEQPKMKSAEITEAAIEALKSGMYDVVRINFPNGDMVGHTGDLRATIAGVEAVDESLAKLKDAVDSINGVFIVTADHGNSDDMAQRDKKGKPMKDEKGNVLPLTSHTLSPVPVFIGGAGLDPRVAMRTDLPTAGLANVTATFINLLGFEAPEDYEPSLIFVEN
Sequence of Galactokinase (Homo sapiens) (P51570 whole entry, looked up): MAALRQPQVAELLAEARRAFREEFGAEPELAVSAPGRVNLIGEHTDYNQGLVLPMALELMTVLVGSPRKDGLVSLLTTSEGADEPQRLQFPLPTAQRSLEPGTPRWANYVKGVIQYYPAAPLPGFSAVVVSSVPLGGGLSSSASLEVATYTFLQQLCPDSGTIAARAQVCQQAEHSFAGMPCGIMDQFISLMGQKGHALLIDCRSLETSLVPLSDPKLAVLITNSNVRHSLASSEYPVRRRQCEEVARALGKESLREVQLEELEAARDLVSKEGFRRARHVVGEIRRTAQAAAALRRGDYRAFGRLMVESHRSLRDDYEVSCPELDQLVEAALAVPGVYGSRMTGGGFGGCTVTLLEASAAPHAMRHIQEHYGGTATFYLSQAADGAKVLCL
Sequence of ATPase family AAA domain-containing protein 5 (Homo sapiens) (Q96QE3 whole entry, looked up, the tested form may be a part): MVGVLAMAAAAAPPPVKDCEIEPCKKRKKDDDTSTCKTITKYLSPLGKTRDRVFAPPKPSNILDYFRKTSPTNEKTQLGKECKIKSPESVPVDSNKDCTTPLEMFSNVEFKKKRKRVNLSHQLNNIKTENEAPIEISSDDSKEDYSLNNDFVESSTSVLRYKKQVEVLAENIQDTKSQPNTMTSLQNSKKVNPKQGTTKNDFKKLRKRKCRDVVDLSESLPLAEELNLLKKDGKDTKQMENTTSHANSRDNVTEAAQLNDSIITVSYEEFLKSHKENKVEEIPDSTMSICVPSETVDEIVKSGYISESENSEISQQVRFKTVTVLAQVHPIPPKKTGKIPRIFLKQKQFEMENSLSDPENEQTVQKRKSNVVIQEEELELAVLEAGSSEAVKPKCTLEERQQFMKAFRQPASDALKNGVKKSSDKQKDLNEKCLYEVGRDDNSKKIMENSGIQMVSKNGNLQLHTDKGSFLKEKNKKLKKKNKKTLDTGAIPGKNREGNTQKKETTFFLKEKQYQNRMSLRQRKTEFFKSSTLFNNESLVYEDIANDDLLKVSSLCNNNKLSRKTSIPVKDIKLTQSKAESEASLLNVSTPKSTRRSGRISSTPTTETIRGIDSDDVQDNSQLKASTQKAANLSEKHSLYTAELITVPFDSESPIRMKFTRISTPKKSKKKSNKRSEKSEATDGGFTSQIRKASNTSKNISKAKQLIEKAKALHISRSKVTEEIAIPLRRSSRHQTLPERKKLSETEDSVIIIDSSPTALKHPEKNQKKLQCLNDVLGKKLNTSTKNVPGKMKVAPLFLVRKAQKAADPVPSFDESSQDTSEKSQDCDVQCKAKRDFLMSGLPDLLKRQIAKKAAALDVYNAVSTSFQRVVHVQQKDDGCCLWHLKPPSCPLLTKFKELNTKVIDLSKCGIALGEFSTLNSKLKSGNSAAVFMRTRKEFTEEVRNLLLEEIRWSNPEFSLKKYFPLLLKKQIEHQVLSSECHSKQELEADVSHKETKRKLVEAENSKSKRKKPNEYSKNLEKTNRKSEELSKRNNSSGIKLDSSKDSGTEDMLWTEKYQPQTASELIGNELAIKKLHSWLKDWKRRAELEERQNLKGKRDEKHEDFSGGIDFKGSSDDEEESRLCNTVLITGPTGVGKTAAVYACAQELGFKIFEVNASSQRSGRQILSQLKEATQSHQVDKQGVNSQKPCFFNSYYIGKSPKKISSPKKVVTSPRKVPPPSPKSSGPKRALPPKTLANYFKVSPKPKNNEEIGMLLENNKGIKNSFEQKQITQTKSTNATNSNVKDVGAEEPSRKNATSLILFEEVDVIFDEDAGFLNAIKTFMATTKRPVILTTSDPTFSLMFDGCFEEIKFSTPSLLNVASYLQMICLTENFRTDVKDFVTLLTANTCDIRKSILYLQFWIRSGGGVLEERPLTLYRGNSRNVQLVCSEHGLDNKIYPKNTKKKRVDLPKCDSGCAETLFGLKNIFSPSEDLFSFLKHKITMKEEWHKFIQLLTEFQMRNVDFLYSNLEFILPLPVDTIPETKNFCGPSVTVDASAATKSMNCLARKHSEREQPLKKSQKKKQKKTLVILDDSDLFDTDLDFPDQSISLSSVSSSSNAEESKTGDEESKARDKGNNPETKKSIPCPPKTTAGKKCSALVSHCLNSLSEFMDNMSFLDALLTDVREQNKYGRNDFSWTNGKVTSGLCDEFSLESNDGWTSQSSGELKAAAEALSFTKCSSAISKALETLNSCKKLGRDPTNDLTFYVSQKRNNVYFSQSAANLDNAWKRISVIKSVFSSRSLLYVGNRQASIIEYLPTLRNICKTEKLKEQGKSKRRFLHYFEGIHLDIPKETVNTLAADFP
Sequence of Ubiquitin carboxyl-terminal hydrolase 1 (Homo sapiens) (O94782 whole entry, looked up): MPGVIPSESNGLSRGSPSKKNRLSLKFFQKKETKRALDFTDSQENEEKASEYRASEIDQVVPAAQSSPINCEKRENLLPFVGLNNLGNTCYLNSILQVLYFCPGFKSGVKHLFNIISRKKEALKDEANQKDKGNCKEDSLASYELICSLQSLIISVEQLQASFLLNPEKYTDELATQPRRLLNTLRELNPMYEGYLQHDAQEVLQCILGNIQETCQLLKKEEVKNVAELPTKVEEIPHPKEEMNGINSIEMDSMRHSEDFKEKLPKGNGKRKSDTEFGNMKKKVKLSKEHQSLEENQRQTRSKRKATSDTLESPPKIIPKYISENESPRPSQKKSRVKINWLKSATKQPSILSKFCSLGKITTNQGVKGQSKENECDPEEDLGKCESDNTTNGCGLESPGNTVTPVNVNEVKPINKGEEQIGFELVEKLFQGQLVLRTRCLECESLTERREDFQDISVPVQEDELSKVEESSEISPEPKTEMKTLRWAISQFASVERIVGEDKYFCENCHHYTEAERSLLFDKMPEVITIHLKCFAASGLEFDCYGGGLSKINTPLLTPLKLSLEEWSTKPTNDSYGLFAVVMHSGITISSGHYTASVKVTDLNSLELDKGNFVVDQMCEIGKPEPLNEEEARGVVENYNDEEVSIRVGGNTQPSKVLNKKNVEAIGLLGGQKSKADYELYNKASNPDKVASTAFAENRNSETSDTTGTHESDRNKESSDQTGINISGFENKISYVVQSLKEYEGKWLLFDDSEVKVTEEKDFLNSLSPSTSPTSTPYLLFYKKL
Sequence of Estrogen receptor (Homo sapiens) (P03372 whole entry, looked up): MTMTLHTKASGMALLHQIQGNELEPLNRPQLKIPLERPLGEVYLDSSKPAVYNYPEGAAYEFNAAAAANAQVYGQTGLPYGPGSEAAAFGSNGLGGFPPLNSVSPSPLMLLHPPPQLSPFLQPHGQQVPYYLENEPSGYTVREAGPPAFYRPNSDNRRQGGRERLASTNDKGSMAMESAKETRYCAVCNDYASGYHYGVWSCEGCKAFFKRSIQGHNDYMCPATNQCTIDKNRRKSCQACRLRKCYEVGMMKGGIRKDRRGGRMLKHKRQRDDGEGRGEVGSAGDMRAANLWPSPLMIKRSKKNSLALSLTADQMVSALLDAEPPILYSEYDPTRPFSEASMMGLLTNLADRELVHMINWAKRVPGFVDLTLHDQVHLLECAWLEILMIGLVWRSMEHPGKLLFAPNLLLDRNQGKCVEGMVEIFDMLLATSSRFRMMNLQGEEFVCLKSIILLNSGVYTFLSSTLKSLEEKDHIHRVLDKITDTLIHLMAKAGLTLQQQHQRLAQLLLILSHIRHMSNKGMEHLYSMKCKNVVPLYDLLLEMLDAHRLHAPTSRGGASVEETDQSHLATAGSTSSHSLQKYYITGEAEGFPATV

Row | SMILES | Potency [1] | activation [2] | Potency [3] | viability change [3] [%] | outcome [4] | outcome [5] | outcome [6] | outcome [7] | outcome [8] | Potency [9] | Potency [10] | Potency [11] | outcome [12] | Potency [13] | outcome [14] | outcome [15] | Potency [16]
1 | CNC1(C)C2CCC(C2)C1(C)C (stereo unspecified) | inactive | 0.375% (inactive) | inactive | 3.39 | inactive | inactive | inactive | inactive | inactive | inactive | inactive | inactive |  |  |  |  | 
2 | CCCCNc1c(C(=O)OCC)c(C)nc2c1cnn2CC | inactive |  |  |  | inactive | inactive | inactive | inactive | inactive | inactive | inactive | inactive | inactive |  |  |  | 
3 | COC(=O)C1=C(C)NC(C)=C(C(=O)OCCN(C)Cc2ccccc2)C1c1cccc([N+](=O)[O-])c1 (stereo unspecified) | inactive | -4.56% (inactive) |  |  | inactive |  |  | inactive | inactive |  | 20 µM (active) | 35.5 µM (active) |  | 16.4 µM (active) |  |  | 
4 | C[C@]12CC[C@@H]3c4ccc(O)cc4C[C@@H](CCCCCCCCCS(=O)CCCC(F)(F)C(F)(F)F)[C@H]3[C@@H]1CC[C@@H]2O (stereo partly specified) | inactive |  |  |  | inactive |  |  | inactive | inactive |  | inactive | inactive |  |  | inactive |  | 
5 | COCCCC/C(=N\OCCN)c1ccc(C(F)(F)F)cc1 | inactive |  | inactive | 9.56 | inactive | inactive | inactive | inactive | inactive | inactive | inactive |  |  | inactive |  |  | 
6 | CC(=O)Nc1nnc(S(N)(=O)=O)s1 | inactive | 1.38% (inactive) |  |  | inactive | inactive | inactive | inactive | inactive | inactive | inactive | inactive |  | inactive |  | inactive | inactive
